Values joined by “and” are separate entries in the source; they are usually repeats but may differ in a detail not shown here. Equal values may be shown once. Results filed as inconclusive are left out. Where a call stands in place of a potency, no number is given. Active and inactive are the calls of the source. Calls come from the whole dose curve; as a rule, active = well fitted curve in the direction sought with a large enough effect; inconclusive = small, poorly fitted or top-dose-only effect, or another doubt; inactive = no such curve, though single readings can be large; an effect the other way counts as inactive or inconclusive.
What was measured:
[1] = molecular target: Cytochrome P450 3A7 (Homo sapiens) (UniProt P24462); assay: Cytochrome P450 family 3 subfamily A member 7 (CYP3A7) small molecule antagonists: luciferase biochemical qHTS assay (AID 1963596); conditions: P450-Glo CYP3A7 enzyme luminescence, 1 h; series mostly up to 57.4 µM; note: nearly all actives have a fitted effect of over 40% in size
Sequence of Cytochrome P450 3A7 (Homo sapiens) (P24462 whole entry, looked up): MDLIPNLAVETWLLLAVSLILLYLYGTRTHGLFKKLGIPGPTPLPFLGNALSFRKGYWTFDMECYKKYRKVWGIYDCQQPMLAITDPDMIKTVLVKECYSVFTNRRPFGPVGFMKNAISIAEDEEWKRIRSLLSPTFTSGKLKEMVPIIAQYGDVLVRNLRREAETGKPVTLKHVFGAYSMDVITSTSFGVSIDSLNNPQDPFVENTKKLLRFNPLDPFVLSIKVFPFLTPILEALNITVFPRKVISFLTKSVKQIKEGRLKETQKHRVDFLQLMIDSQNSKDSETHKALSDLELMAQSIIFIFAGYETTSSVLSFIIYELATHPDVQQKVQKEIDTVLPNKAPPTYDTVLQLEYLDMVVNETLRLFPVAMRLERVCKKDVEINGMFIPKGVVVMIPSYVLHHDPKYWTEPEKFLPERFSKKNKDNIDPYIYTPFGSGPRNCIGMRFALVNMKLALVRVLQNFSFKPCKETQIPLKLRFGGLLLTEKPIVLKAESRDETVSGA
How it was run: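 Biochemical CYP3A7 activity measured with P450-Glo system: luciferin formed from proluciferin substrate in NADPH-driven reaction (1 h, room temperature) after 10 min compound preincubation. Signal in relative luminescence units.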

[2] = Viability qHTS for spleen associated tyrosine kinase inhibitor (SYKi) naive MV4-11 cells (AID 1963823); conditions: MV4-11 AML viability, CellTiter-Glo luminescence, 72 h; series mostly up to 45 µM; note: nearly all actives have a fitted effect of over 40% in size; note: potency is the fitted concentration of half-maximal effect
How it was run: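 Viability of MV4-11 AML cells lacking prior SYK inhibitor exposure is scored by CellTiter-Glo luminescence following 72 hr compound incubation at 37 C, 5% CO2, seeded at 500 cells per well.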

[3] = Viability qHTS for spleen associated tyrosine kinase inhibitor (SYKi) drug resistant MV4-11 cells (AID 1963824); conditions: SYKi-resistant MV4-11 viability, CellTiter-Glo, 72 h; series mostly up to 45 µM; note: nearly all actives have a fitted effect of over 35% in size; note: potency is the fitted concentration of half-maximal effect
How it was run: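 CellTiter-Glo luminescence, read 10 min after reagent addition, reports viability after a 72 hr compound exposure. Cells are an MV4-11 line made resistant to SYK inhibition, seeded at 500 per well onto compound-containing plates.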

| SMILES | Potency [1] | Potency [2] | Potency [3] |
| --- | --- | --- | --- |
| CCOC(=O)N1CCC(CN(Cc2ccc(Cl)cc2)Cc2ccc([N+](=O)[O-])s2)C1 (stereo unspecified) | inactive | 10.3 µM (active) | 16.4 µM (active) |
| O=C(O)CC1CCC(c2ccc(-c3ccc4nc(C(=O)NCc5ccc(OC(F)(F)F)cc5)cn4c3)cc2)CC1 (stereo unspecified) | inactive | inactive | inactive |
| O=C(COc1ccc(Cl)cc1)NC1CCC(NC(=O)COc2ccc(Cl)cc2)CC1 (stereo unspecified) | inactive | inactive | inactive |
| COc1ccnc(CCc2nc3ncccc3[nH]2)c1 | inactive | inactive | inactive |
| N[C@@H](CCNCc1ccc(Cl)cc1)C(=O)N1CCCCC1 | inactive | inactive | inactive |
| C1N2CN3CN1CN(C2)C3 | inactive | inactive | inactive |
| Nc1nc(Cl)nc2c1ncn2[C@@H]1O[C@H](CO)[C@@H](O)[C@@H]1F | inactive | 106 nM (active) and 263 nM (active) | 188 nM (active) and 332 nM (active) |
| O=C(c1ccccn1)c1cnn2c(-c3ccncc3)ccnc12 | inactive | inactive | inactive |
| COc1ccc(C2(CNC(=O)c3ccc(NC(=O)c4ccco4)cc3)CCOCC2)cc1 | inactive | inactive | inactive |
| CN(C)CC(=O)Nc1ccc2[nH]c(=O)c3ccccc3c2c1 | inactive | 20.6 µM (active) | 20.6 µM (active) |
| CCCOc1ccccc1-c1nc2n[nH]nc2c(=O)[nH]1 | inactive | inactive | inactive |
| O=C(Nc1cccnn1)N1CCN(c2nccc(-c3ccc(F)c(F)c3)n2)CC1 | inactive | inactive | inactive |

Reference: PubChem BioAssay (NCATS)
